# Sampled rows, rich in hits. Any-hit rate of the full collection: about 4.7%.
# SKKanGAS inh – SKKanGAS growth inhibition; 300,000 compounds, 1.3% hits; S. pyogenes SKKanGAS, kanamycin growth, BacTiter-Glo, 6 h; inhibition, % at 7.5 µM;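 active means mean replicate score, as percent of positive control median, at least 50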;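 further: strain carries kanamycin resistance gene driven by streptokinase promoter and grows in 40 µg/ml kanamycin; loss of luminescence reflects streptokinase promoter inhibition or plain growth inhibition; 0% = median of DMSO wells and 100% = positive control at its reference dose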
# PfHsp90 set2 – reduces growth (ATP signal) of yeast expressing P. falciparum Hsp90; 310,000 compounds, 0.32% hits; S. cerevisiae expressing PfHsp90, BacTiter-Glo ATP, 48 h; yeast lacking PDR1 and PDR3 efflux regulators; inhibition, % at 9.4 µM;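 active means every replicate shows inhibition above about 80%, whatever the replicate mean, limit read from the data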;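 further: 0% = DMSO neutral controls and 100% = 20 µM radicicol positive controls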
# EBI2 antag – antagonists of human EBI2 receptor | P32249 | EBI2 beta-arrestin recruitment, luminescence, 7a,25-OHC stimulated | inhibition, % at 5 µM | 360,000 compounds, 0.81% hits | AID 651636; in the data active means inhibition above about 38%;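 further: enzyme fragment complementation signal reports receptor beta-arrestin coupling in cells; 0% = agonist plus DMSO wells and 100% = wells without agonist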
# Target sequence (P32249 whole entry, looked up, the tested form may be a part): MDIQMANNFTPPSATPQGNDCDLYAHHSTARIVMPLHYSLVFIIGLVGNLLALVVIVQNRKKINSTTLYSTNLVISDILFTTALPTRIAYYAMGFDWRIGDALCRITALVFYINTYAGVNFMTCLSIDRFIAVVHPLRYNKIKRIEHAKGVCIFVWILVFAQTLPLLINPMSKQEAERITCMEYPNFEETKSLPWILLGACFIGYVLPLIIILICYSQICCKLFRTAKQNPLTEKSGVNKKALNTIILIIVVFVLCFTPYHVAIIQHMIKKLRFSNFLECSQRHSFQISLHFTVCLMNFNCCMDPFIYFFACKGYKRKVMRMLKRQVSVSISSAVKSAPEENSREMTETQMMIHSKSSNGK
# tim23-1 inh – growth inhibitors of tim23-1 mutant yeast. S. cerevisiae tim23-1 growth, BacTiter-Glo luminescence, 24 h. inhibition, % at 20 µM. 330,000 compounds, 1.3% hits. AID 463212;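 active means growth inhibition of the mutant yeast at or above 50%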;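 further: temperature-sensitive mutant grown at 25 °C; plate controls were DMSO-treated mutant yeast for no effect and medium wells lacking yeast for full effect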
# TIM10 inh – TIM10 yeast growth inhibition | S. cerevisiae TIM10 strain growth, BacTiter-Glo luminescence, 24 h | inhibition, % at 10 µM | 330,000 compounds, 1.4% hits | AID 463195;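 active means inhibition of 40% or more at the single tested concentration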;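 further: wild-type TIM10 isogenic control strain grown at permissive 25 °C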
# tim10-1 inh – tim10-1 yeast growth inhibition; S. cerevisiae tim10-1 ts strain growth, BacTiter-Glo, 24 h; inhibition, % at 20 µM; 330,000 compounds, 2.2% hits; AID 463190;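 active means inhibition of at least 40%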;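 further: mutant grown at 25 °C; 0% = DMSO wells with yeast and 100% = wells holding no yeast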
# tim10-1 conf – tim10-1 yeast growth inhibition, confirmed. shares compounds with tim10-1 inh. S. cerevisiae tim10-1 ts strain growth, BacTiter-Glo, 24 h. inhibition, % at 20 µM. 7,400 compounds, 56% hits. AID 463213;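 active means inhibition of yeast growth at or above a set limit in either of two repeat tests at 20 µM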;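 further: tim10-1 mutant grown at permissive 25 °C to find synthetic lethal compounds; 0% = DMSO yeast wells and 100% = medium wells without yeast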
# TIM10 conf – TIM10 yeast growth inhibition, confirmed; inhibition, % at 10 µM; shares compounds with TIM10 inh; 4,600 compounds, 63% hits; S. cerevisiae tim10 strain growth, BacTiter-Glo luminescence, 24 h;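 active means inhibition of yeast growth at or above a set limit in either of two replicates at 10 µM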;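 further: this counterscreen used the strain with wild-type TIM10; 0% = yeast with DMSO and 100% = medium wells lacking yeast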
# tim23-1 confirm – tim23-1 yeast growth inhibition, confirmed | 4,400 compounds, 83% hits | inhibition, % at 20 µM | shares compounds with tim23-1 inh | S. cerevisiae tim23-1 growth, BacTiter-Glo luminescence, 24 h;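 active means inhibition above about 39% in either of two replicate wells at 20 µM, limit read from the data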;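 further: temperature-sensitive tim23-1 mutant grown at 25 °C; 0% = DMSO wells with yeast and 100% = medium wells without yeast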
# An asterisk follows results filed as active; . = not tested or not shown.
SMILES,SKKanGAS inh,PfHsp90 set2,EBI2 antag,tim23-1 inh,TIM10 inh,tim10-1 inh,tim10-1 conf,tim23-1 confirm,others
O=C1/C(=C/c2cccs2)SC(=S)N1N1CCOCC1,-2,-9,0,18,17,9,.,.,
O=C(O)C[C@@H](O)C(=O)O,-5,6,-5,0,7,9,.,.,
O=C(OCn1ncc(Cl)c(Cl)c1=O)c1ccc(C(F)(F)F)cc1,5,52,2,78*,42*,75*,74*,79*,TIM10 conf=41*
Cc1cccc(CS(=O)(=O)c2ncc(Cl)c(C(=O)Nc3c(C)cccc3C)n2)c1,-21,-10,44,56*,9,46*,-55,21,
Cc1ccc(NCc2nnc(SCC(=O)N3CCCc4ccccc43)o2)c(C)c1,-3,.,17,5,6,37,.,.,
Cc1cc(C(=O)Nc2ccc3ccccc3c2)c(C)o1,-7,-8,4,37,15,-31,.,.,
O=C1c2ccccc2NC(c2ccc(-c3ccc(Br)cc3)o2)N1O (configuration not stated),10,125*,6,62*,44*,46*,28,65*,TIM10 conf=52*
Cc1sc2nc(C3CC3)nc(N3CCN(C(=O)c4ccc(F)cc4)CC3)c2c1C,11,-16,34,28,17,14,.,.,
COc1cccc(C(=O)Nc2ccc(Cl)c(C(F)(F)F)c2)c1,8,57,2,68*,61*,64*,57*,75*,TIM10 conf=50*
COc1ccc(C(=O)O/N=C(\N)Cc2cccs2)cc1OC,-3,3,-5,33,37,26,.,.,
CCOC(=O)c1c2c(n(C)c1C)C(=O)C(=O)c1ccc(Br)cc1-2,59*,.,22,56*,66*,57*,27,47*,TIM10 conf=44*
COc1ccc(-c2onc3ccc(C(=O)/C=C/N(C)C)cc23)cc1,3,-37,4,31,35,34,.,.,
CCCCN1CC(=O)N2[C@H](c3ccc(OC)cc3)[C@@H]3C(=O)N(CC)C(=O)[C@@H]3[C@]2(C)C1=O,-2,7,3,-4,-11,-6,.,.,
COc1ccccc1-n1c(C)cc(/C=C2/C(=N)N3C(=NC2=O)SN=C3S(C)(=O)=O)c1C,36,-2,10,11,8,16,.,.,
CC(Oc1cc(F)ccc1[N+](=O)[O-])C(=O)N(C)CC(=O)Nc1ccccc1C(F)(F)F (configuration not stated),-7,2,-1,11,14,13,.,.,
Cc1n[nH]c(=O)n1-c1ccc(OCc2ccccc2)cc1,5,-10,-2,9,4,7,.,.,
O=C(NC(=S)Nc1ccc(Cc2ccncc2)cc1)c1ccccc1F,12,17,2,41,14,27,.,.,
Cc1ccc(N=Cc2cc(Br)cc(Cl)c2O)cc1,12,-61,-4,77*,33,51*,17,78*,
O=C(Nc1cc(Cl)ccc1Cl)c1ccco1,3,45,-2,17,-6,9,.,.,
CCOC(=O)C1CCN(C2CCN(C(=O)c3oc4c(F)cccc4c3C)CC2)CC1,0,9,33,-6,8,-4,.,.,
Cc1nc(Cc2nnc(SCC(=O)N3c4ccccc4NC(=O)C3(C)C)o2)cs1,.,.,-4,.,.,.,.,.,
COC(=O)c1cc(-c2ccc(C)o2)nc2ccccc12,4,-3,-5,15,22,23,.,.,
O=C(N/N=C/c1cccc(Br)c1)c1ccc(Cn2cc(Br)cn2)o1,8,-6,25,76*,68*,49*,60*,83*,TIM10 conf=81*
O=C(Nc1ccc(-c2nnc3n2CCCCC3)cc1)c1ccco1,4,-21,-8,11,12,15,.,.,
O=C(Nc1nc(-c2cccs2)c(C(=O)C(F)(F)F)s1)c1ccccc1,7,-11,-1,69*,33,61*,50*,70*,
SMILES,SKKanGAS inh,PfHsp90 set2,EBI2 antag,tim23-1 inh,TIM10 inh,tim10-1 inh,tim10-1 conf,tim23-1 confirm,others
Cc1nc2c(ccc3nc(NC(=O)Cc4cccc5ccccc45)sc32)s1,31,-2,11,60*,40,55*,37*,64*,
COc1ccc(N=c2ssnc2Cl)cc1,6,-58,10,61*,18,53*,35*,80*,
O=C(NCCOC12CC3CC(CC(C3)C1)C2)c1cccc(Br)c1,1,-17,1,53*,44*,42*,33*,46*,TIM10 conf=46*
COc1ccc(OCCCc2c(C)n[nH]c2C)cc1,37,26,-3,6,10,5,.,.,
N/C(=N\OC(=O)c1cccc(F)c1)c1ccccc1,3,.,8,68*,61*,55*,56*,66*,TIM10 conf=62*
CC1(C(=O)Nc2nnc(SCc3ccccc3)s2)Cc2ccccc2C(=O)O1 (configuration not stated),10,.,-4,52*,33,47*,50*,42*,
COCc1cn(CC(C)n2c(=O)c3ccccc3n2Cc2cc(C(C)C)no2)nn1 (configuration not stated),.,.,3,.,.,.,.,.,
CC12CCC(C(=O)Nc3nc4ccc(Br)cc4s3)(OC1=O)C2(C)C (configuration not stated),6,-2,7,28,48*,51*,42*,.,TIM10 conf=32*
CCOc1ccccc1C(=O)Nc1cc2c(cc1N1CCCC1)n(CC)c(=O)n2CC,-7,-77,14,57*,10,48*,5,51*,
O=[N+]([O-])c1c(C(Cl)Cl)nn(-c2ccc(Cl)cc2)c1N1CCCCC1,16,-15,0,64*,56*,44*,62*,67*,TIM10 conf=41*
CCc1ccc(CN(C)C(=O)c2cc(COc3ccc(OC)cc3Cl)on2)nc1,-7,-28,11,29,8,18,.,.,
O=C(NC(=S)NCc1ccccc1)c1cccs1,14,0,-1,61*,35,51*,43*,52*,
